For 29 compounds, inhibition score results are on record in PubChem BioAssay AID489042 (NMMLSC, 2010).

Structures are written as SMILES. Values without a mark were called inactive. The source made the active and inactive calls. No stated cut-off is given here; in the data, active means inhibition score above about 11; inactive means the rest.

A short description of the test: S. cerevisiae short- and long-term growth effects – BY4741, OD595, 24 h, dose response (AID 489042). As to conditions: stronger effect = higher value.
In the case of `CC(C)(C)n1nc(-c2ccc(Cl)cc2)c2c(N)ncnc21`, the inhibition score was 21 (active).

As to `Cc1ccccc1NC(=O)c1cccc2nc3ccccc3nc12`, the inhibition score was 0. `C/C(=N\Nc1ncnc2sc(C)c(C)c12)c1ccccn1`: the inhibition score is 21 (active).

For the compound `O=C1c2c(O)ccc(O)c2C(=O)c2c(NCCNCCO)ccc(NCCNCCO)c21`, the inhibition score is 0. For the compound `Cc1cc2nc3ccc(N(C)C)cc3nc2cc1N`, the inhibition score was 0. Take `CCN(CC)C(=O)c1ccc2nc3ccccc3nc2c1`: the inhibition score was 0.

For the compound `c1ccc2[nH]c3cc4ncnc4cc3nc2c1`, the inhibition score is 0. For the compound `Cc1cccc2nc3ccccc3nc12`, the inhibition score was 10. As for `O=C(O)c1cnc2ccccc2n1`, the inhibition score is 0. In the case of `Cc1ccc(-c2nn(C(C)(C)C)c3ncnc(N)c23)cc1`, the inhibition score was 21 (active). As to `CSc1nnc2c3cc(F)ccc3n(C)c2n1`, the inhibition score is 21 (active). Regarding `Cc1cc(C)cc(NC(=O)CN2CCN(c3ccccn3)CC2)c1`, the inhibition score is 0. On to `COc1ccc2nc3ccccc3nc2c1N`, for which the inhibition score is 10.

As to `COc1ccc2c3c(cccc13)N(C)N=C2C`, the inhibition score was 10. As to `O=C(Nc1cccc(Cl)c1)Nc1ccc2nccnc2c1`, the inhibition score is 0. In the case of `CCN(CC)c1ccc2nc3ccc(N)cc3[n+](-c3ccccc3)c2c1`, the inhibition score is 0.

On to `COc1ccc2nc3cccc(OC)c3nc2c1`, for which the inhibition score was 10. For the compound `C=CCSc1nnc(-c2ccc([N+](=O)[O-])cc2)o1`, the inhibition score is 10. Consider `O=C(c1cccc2nc3ccccc3nc12)N1CCOCC1`, for which the inhibition score is 0. With `CC(C)OC(=O)c1ccc2nc3ccccc3nc2c1`, the inhibition score was 10.

For the compound `Cc1cc(C)c2[nH]c3nc(SCC(=O)O)nnc3c2c1`, the inhibition score was 0. Regarding `CCc1nc(NC(C)(C)C)c2cnn(-c3ccccc3)c2n1`, the inhibition score was 0.

As for `CCN(CC)C(=O)CSc1nnc(-c2cccc(OC)c2)o1`, the inhibition score is 0. Consider `O=C(Nc1ccc2nc3ccccc3nc2c1)c1ccccc1`, for which the inhibition score was 21 (active). As to `O=C(OCc1c(F)cccc1Cl)c1cnc2ccccc2n1`, the inhibition score was 0. As for `NC(=O)CSc1nnc(-c2ccc([N+](=O)[O-])cc2)o1`, the inhibition score was 0.

`CCCCCNC(=O)C(=O)C1C(=O)Nc2ccccc21` (centres undefined): the inhibition score was 10. In the case of `CC(C)CSc1nnc2c3ccccc3n(C)c2n1`, the inhibition score was 0. As for `N#CCc1nn(-c2ccccc2)c2ncnc(N)c12`, the inhibition score is 0.
